According to PubChem BioAssay AID504895 (National Center for Advancing Translational Sciences (NCATS), 2011):
Inconclusive results are not listed. Calls come from the whole dose curve; as a rule, active = well fitted curve in the direction sought with a large enough effect; inconclusive = small, poorly fitted or top-dose-only effect, or another doubt; inactive = no such curve, though single readings can be large or run the other way.

The compounds below were run against Protein phosphatase EYA2 (Homo sapiens) (UniProt O00167) (assay: Inhibitors of Eya2ED: Hit Confirmation in Primary Screen). Settings: Recombinant Eya2ED, OMFP fluorescence phosphatase assay; series mostly up to 76.9 µM; activity change, negative = inhibition: at the top concentration.
How it was run: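 Hits were retested as 12-point titrations. Compound sat 10 min at ambient with Eya2 (0.2 uM in dispense) in HEPES pH 7.5 buffer with NaCl, MgCl2, BSA and DTT, then OMFP substrate (50 uM in dispense) was added. Dephosphorylation was read by fluorescence at 485/525 nm after a further 10 min.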

Sequence of Protein phosphatase EYA2 (Homo sapiens) (O00167 whole entry, looked up): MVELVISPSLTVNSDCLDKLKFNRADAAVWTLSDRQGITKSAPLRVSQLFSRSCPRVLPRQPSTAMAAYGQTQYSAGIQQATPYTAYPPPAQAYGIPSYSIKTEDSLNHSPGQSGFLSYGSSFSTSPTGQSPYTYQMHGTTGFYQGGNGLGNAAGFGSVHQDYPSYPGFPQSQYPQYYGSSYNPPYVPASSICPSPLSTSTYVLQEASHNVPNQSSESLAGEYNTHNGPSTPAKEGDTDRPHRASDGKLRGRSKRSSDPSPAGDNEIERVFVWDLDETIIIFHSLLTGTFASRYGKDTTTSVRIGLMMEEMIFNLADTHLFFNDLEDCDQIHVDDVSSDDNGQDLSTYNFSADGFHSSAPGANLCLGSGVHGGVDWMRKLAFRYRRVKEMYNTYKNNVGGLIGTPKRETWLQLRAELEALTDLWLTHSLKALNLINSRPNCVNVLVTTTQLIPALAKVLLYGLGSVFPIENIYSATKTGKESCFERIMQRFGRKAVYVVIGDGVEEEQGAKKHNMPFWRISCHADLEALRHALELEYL

Activity change, negative = inhibition, inactive:
COc1ccc(NS(=O)(=O)c2cc([N+](=O)[O-])ccc2NN=Cc2ccccc2OCC(=O)O)cc1 3.46%, O=C(CCCN=C1NS(=O)(=O)c2ccccc21)OCc1ccc(F)cc1 -0.078%, COc1ccc(NC(=O)CSc2nc3[nH]c(=O)[nH]c(=O)c3s2)cc1OC 16%, Cc1cc(C)n(C(=O)COc2ccccc2[N+](=O)[O-])n1 -7.27%, O=C(NC1CCCCC1)c1cc2nc3c(c(C(F)(F)F)n2n1)CCCC3 -7.99%, O=C(COC(=O)c1ccccc1Nc1cccc(C(F)(F)F)c1)NCc1ccco1 -6.79%, COc1ccc2c(c1)[C@H]1[C@H](CO2)[C@H](c2ccccc2)[C@]2(C)C(=O)Nc3ccc(F)cc3C(=O)N12 -16.7%, Cc1c(NS(=O)(=O)c2ccc(N)cc2)c(=O)n(-c2ccccc2)n1C -15.5%, COc1ccc(/C=C(\C#N)C(=O)OCC(=O)N2CC(C)OC(C)C2)cc1 (configuration not stated) -19.7%, Cc1cc(C(=O)Nc2ccc(N3CCCCC3)cc2)no1 -3.38%, Cc1ccc(N(CC(=O)N2CCOCC2)S(C)(=O)=O)cc1Cl -1.2%, CN1CC[n+]2cnc3ccccc3c21 -18.8%, CC(=O)c1c(C)[nH]c(C(=O)NNC(=O)c2ccc(Br)cc2)c1C -4.21%, O=C(C1CCC(=O)N(C2CCCC2)C1)N1CCC(Oc2cccc(F)c2)CC1 (configuration not stated) 9%, Cc1ccc(Nc2nc(N)nc(CSc3ncccn3)n2)cc1 -25.5%, COc1ccc(CCNC(=O)CCSc2nc(-c3ccco3)cc(C(F)(F)F)n2)cc1OC -7.04%, CCOc1ccc(S(=O)(=O)N2CCN(C(=O)c3sccc3C)CC2)cc1 -6.23%
